GPR151 ag = activators of human GPR151 | Q8TDV0 | PathHunter beta-arrestin GPR151 cells, luminescence | activation, % at 11.2 µM | 1% of 650,000 active; in the data active means activation above about 4.9%;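 further: 0% = median of compound wells and 100% = cells with positive control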
MITF primary = blocks human microphthalmia-associated transcription factor; O75030; inhibition, % at 2.6 µM; 0.91% of 650,000 active; AID 1259374; AlphaScreen MITF homodimerization, bead proximity signal; in the data active means inhibition above about 50%;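 further: 0% = vehicle wells with protein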
Target sequence (O75030 whole entry, looked up): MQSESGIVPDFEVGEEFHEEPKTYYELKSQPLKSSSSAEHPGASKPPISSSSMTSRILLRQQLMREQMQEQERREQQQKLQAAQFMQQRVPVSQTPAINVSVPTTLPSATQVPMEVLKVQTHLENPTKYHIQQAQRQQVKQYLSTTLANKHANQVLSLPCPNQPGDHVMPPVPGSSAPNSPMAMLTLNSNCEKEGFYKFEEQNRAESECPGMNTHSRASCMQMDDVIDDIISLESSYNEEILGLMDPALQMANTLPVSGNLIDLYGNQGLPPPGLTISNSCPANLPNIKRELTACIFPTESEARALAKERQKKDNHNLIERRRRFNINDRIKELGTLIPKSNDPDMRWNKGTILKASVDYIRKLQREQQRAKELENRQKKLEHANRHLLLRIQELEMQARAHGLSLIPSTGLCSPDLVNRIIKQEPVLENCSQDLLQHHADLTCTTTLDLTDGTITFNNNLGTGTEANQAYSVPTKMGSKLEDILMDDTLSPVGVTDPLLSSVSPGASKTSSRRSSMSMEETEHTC
TEAD-YAP block = TEAD-YAP interaction inhibition; HEK-TIYL cells, TEAD-Gal4/YAP UAS-luciferase luminescence; inhibition, % at 9.12 µM; 1.4% of 640,000 active; AID 1259422; in the data active means inhibition above about 32%;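 further: 0% = median of test compound wells and 100% = reference inhibitor wells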
FBW7 activator = activators of human E3 ligase FBW7 | AlphaScreen FBW7–phospho-cyclin E peptide binding, activator screen | 0.13% of 650,000 active | Q969H0 | normalized activity (activation), % at 26.1 µM; in the data active means normalized activity above about 1.9%;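 further: purified mutant Fbw7 with reduced substrate affinity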
An asterisk follows results filed as active; ! = not confirmed by another sample. Shown are actives, neighbours in structure and some others; about 3.5% of the full set was active somewhere.

SMILES	GPR151 ag	MITF primary	TEAD-YAP block	FBW7 activator
Cc1cccc(CN2CCc3nnc(CNC(=O)c4ccccn4)n3CC2)c1	1	1	-1	0
CCC(=NCCc1ccccc1)C1=C(O)C(C(=O)OC)C(C)(C)CC1=O (centres undefined)	0	23	-11	0
O=C1NC(=O)N(Cc2ccco2)C(=O)/C1=C\c1ccc(-c2ccc(C(=O)O)cc2)o1	-1	52*	-2	0
CCOc1ccccc1C1CC(=O)Nc2cc(C)c(C)cc21 (centres undefined)	-1	-7	41*	0
COc1ccccc1N1CCN(C(=O)CSc2nc3ccccc3c(=O)n2CCC(=O)NC2CCCCC2)CC1	2	-9	46*	0
Cc1cc(OCCNCCO)ccc1C(C)C	0	4	-6	0
COc1cccc(OCC(=O)Nc2cc3oc4ccccc4c3cc2OC)c1	0	-7	-2	1
CCOC(=O)c1c(NC(=O)CSc2n[nH]c(-c3ccccc3)n2)sc(C(C)=O)c1C	2	6	4	0
CC(=O)NS(=O)(=O)c1ccc(N=NN2CCCC2)cc1	0	14	6	1
COc1ccc(-n2c(=O)[nH]c3c(C(N)=O)nc(-c4cccs4)nc32)cc1	1	6	-6	0
C[C@H](NC(=O)N1CCC2(CC1)NCCc1c2[nH]c2ccc(Cl)cc12)c1ccccc1	0	6	37*	0
Cc1ccc2nc(-c3ccc(OC(=O)c4cccc(I)c4)cc3)sc2c1	-2	-4	84*	0
CCNC(=O)CNS(=O)(=O)c1ccc(I)cc1	1	-1	8	0
Cc1ccc2nc(-c3ccc(OC(=O)c4ccc(Br)o4)cc3)sc2c1	1	8	65*	0
Cn1cc(C(=O)N2CCN(c3ccccc3Cl)CC2)c2ccccc2c1=O	0	8	43*	0
Oc1cccc(C(Nc2nccs2)c2ccc3cccnc3c2O)c1 (centres undefined)	0	69*	73*	-1
O=C(Nc1ccc2c(c1)OCCO2)c1ccc2ccccc2c1	-7	6	87*	0
O=C(CN1C(=O)C2C3C=CC(C3)C2C1=O)NCc1ccccc1 (centres undefined)	-1	9	2	0
c1ccc(-c2csc(Nc3ccnc(Nc4ccc(N5CCOCC5)cc4)c3)n2)cc1	4	-5	64*	0
CC1CCCCN1C(=O)CSc1nnc(-c2ccccc2Br)o1 (centres undefined)	0	10	-11	0
CCc1c(C)sc(NC(=O)c2ccc(F)cc2)c1C(N)=O	-2	6	-56	0
CN(C)c1cccc(Nc2ccc(-n3cc(CC(=O)NCc4cccc(C(F)(F)F)c4)c4ccccc43)nn2)c1	1	9	6	0
O=C1CC(c2ccccc2)c2c(ccc3ccccc23)N1 (centres undefined)	1	13	9	0
COC(=O)c1ccc2c(=O)nc3n(c2c1)CC(O)=C3c1ccccc1	1	8	8	0
Cc1[nH]n(-c2ccccc2)c(=O)c1C=Nc1ccc(N(C)C)cc1	0	63*	21	0
SMILES	GPR151 ag	MITF primary	TEAD-YAP block	FBW7 activator
CCCCC[n+]1c(/C=C2\Sc3ccccc3N2CC)ccc2ccccc21	3	13	83*	0
O=C(Nc1ccc(Oc2ccccc2)cc1)c1ccc(F)c(S(=O)(=O)N2CCN(c3cccc(Cl)c3)CC2)c1	2	3	41*	0
Oc1ccc(O)c(/C=N\Nc2nnc3c(n2)[nH]c2ccccc23)c1	2	22	50*	0
CC(O)CN(Cc1ccccc1Cl)CC(C)O (centres undefined)	-1	1	-2	1
COc1cc(Cl)cc(/C=N/NC(=O)c2cccc(F)c2)c1O	1	49	70*	-1
COc1ccccc1CNc1nc(C)nc2sc(C)c(C)c12	2	0	46*	0
O=C1CCCC2=C1C(c1ccc(O)c(Br)c1)C1=C(CCCC1=O)O2	0	17	45*	0
Cc1ccc(-c2c(Nc3cccnc3)c(=O)c2=O)cc1	-1	21	-1	0
CCOc1ccc(C(=O)Nc2ccccc2N2CCCC2)cc1	-1	-1	-14	0
CCOC(=O)c1cccc(-c2ccc(/C=C3\C(=O)N(c4ccc(S(N)(=O)=O)cc4)N=C3C(F)(F)F)o2)c1	0	8	-2	0
OCCNc1nc(-c2cccs2)nc2c1ncn2-c1ccsc1	0	33	67*	0
N#Cc1cccc(S(=O)(=O)NCC(=O)OCC(=O)Nc2cc(F)ccc2F)c1	2	-11	-11	0
Cc1ccc(NC(=O)N(CCN(C)C)Cc2cc3cc4c(cc3[nH]c2=O)OCCO4)cc1	0	18	8	0
COc1ccc2[nH]c3nc4cc(C)c(C)cc4nc3c2c1	0	-3	43*	0
CCCc1cc(=O)[nH]c(-n2nc(C)cc2NC(=O)C2CC2)n1	0	12	12	0
COc1ccc(NC(=O)c2ccc3c(c2)OCCO3)cc1	-5	-3	75*	0
O=C(Nc1ccccc1C(=O)NCc1ccccc1)c1ccc(CN2CCOCC2)cc1	-1	-7	52*	0
COc1ccc(CCNc2nc(NCCN3CCOCC3)nc3c2ncn3C2CCCCC2)cc1	1	3	10	0
CC(=O)NC(c1ccc2ccccc2c1)c1ccc2cccnc2c1O (centres undefined)	0	36	80*	-2
Cc1cc([N+](=O)[O-])ccc1-c1ccc(/C=C2/C(=O)NC(=O)N(Cc3ccco3)C2=O)o1	-2	68*	-3	0
Cc1ccc(Nc2nc(-c3c(C)nc4sccn34)cs2)c(C)c1	1	-3	50*	0
Cc1ccc(C)c(Cc2c(C)nc3nc(SCc4c(F)cccc4Cl)nn3c2C)c1	1	1	3	0
COc1cc(C(=O)/C=C/Nc2ccccc2C)cc(OC)c1OC	2	1	-29	0
CC(=O)Nc1cc2c(cc1C(=O)c1ccccc1Br)OCCO2	-2	-4	-3	0
O=C(Nc1ccc(-c2cn[nH]n2)cc1)C1COc2ccc(F)cc2C1 (centres undefined)	2	0	34*	0
SMILES	GPR151 ag	MITF primary	TEAD-YAP block	FBW7 activator
CC[n+]1ccccc1/C=C/N(C(C)=O)c1ccccc1	0	10	-9	1
CCOc1cc(C(=O)N2N=C(C)CC2(O)C(F)(F)F)cc(OCC)c1OCC (centres undefined)	1	-2	61*	0
CCOC(=O)c1sc(NC(C)=O)cc1C	-1	11	-5	0
Cc1cc(/C=N/Nc2ncnc(N)c2[N+](=O)[O-])c(C)n1-c1ccccc1	-8	16	83*	-1
O=C(NCCc1ccc(O)cc1)c1ccnc(N2CCN(c3ccccn3)CC2)c1	-1	-7	45*	0
O=S(=O)(c1ccc(NC(=S)N/N=C/c2cccc(O)c2O)cc1)N1CCOCC1	0	59*	4	-1
Cc1sc(NC(=O)CC(c2ccccc2)c2ccccc2)c(C(N)=O)c1C	3	1	40*	0

Screening data as filed in PubChem BioAssay.
